From PubChem
This is a sample that favours compounds with a hit; in the whole collection about 0.28% have one here.
hcGAS inh: Primary biochemical luminescence assay for human cyclic GMP-AMP synthase inhibitors | inhibition, % at 12.5 µM | hit rate 0.081% among 290,000 | recombinant h-cGAS, ATP depletion, Kinase-Glo luminescence | AID 1259398, 2018
NPYLR7 agonist: agonists of mosquito NPYLR7 receptor, primary screen, cell-based, Aedes aegypti, calcium fluorescence, mosquito biting behavior; Aedes aegypti neuropeptide Y-like receptor 7 (NPYLR7); hit rate 0.15% among 270,000; AID 1259423, 2018; activation, % at 10 µM; HEK293T NPYLR7/Galpha15, GCaMP6s calcium fluorescence; in the data active = activation above about 40%
mcGAS inh: cyclic GMP-AMP synthase inhibitors, mouse, primary biochemical chemiluminescence; Q8C6L5; recombinant cGAS, Kinase-Glo ATP depletion luminescence; inhibition, % at 12.5 µM; hit rate 0.15% among 160,000
Target sequence (Q8C6L5 whole entry, looked up): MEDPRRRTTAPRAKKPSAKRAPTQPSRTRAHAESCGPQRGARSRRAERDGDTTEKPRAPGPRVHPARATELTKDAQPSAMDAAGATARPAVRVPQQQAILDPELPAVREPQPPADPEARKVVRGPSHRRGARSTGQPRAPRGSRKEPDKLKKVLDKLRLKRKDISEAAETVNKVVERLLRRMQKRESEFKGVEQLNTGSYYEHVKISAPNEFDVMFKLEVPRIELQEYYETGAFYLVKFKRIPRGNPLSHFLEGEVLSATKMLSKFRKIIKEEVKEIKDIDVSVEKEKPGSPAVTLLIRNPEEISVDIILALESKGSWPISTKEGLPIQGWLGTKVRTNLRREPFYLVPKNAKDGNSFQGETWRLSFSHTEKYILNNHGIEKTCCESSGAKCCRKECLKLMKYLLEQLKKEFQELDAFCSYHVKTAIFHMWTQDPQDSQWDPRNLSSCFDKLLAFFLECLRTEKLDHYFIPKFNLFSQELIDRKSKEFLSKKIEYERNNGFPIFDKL
Large screens that a line does not name were inactive; ! = not confirmed by another sample. Rule as the data show it, unless noted: active = inhibition above about 40%; inactive = the rest.

Nc1nc(Cl)nc2c1ncn2[C@@H]1O[C@H](COP(=O)(O)OP(=O)(O)OP(=O)(O)O)[C@H](O)C1O (some centres not stated)	NPYLR7 agonist 128.7
CC1C(=O)c2cccc3c(=O)n(-c4ccccc4)c(O)c(c23)C1=O (configuration not stated)	NPYLR7 agonist 83 (no result: mcGAS inh)
O=C(Cc1cccc2ccccc12)NCC(c1ccsc1)N1CCOCC1 (configuration not stated)	none
C=CCN1C(=O)C(Cc2ccc(OC)cc2)S/C1=N\N=C/c1ccco1 (configuration not stated)	none
CCOC(=O)c1nn(-c2ccc(C)cc2)c(=O)cc1N1CCN(CCO)CC1	none (no result: mcGAS inh)
Cn1c(-c2ccncc2)nn(CN2CCN(c3ccccc3)CC2)c1=S	none (no result: mcGAS inh)
NC(=S)N/N=c1\oc2cc(O)ccc2cc1-c1nc2ccccc2[nH]1	NPYLR7 agonist 67 (no result: mcGAS inh)
Nc1nc(Cl)nc2c1ncn2[C@@H]1O[C@H](CO)[C@H](O)C1O (some centres not stated)	NPYLR7 agonist 97
O=C(O)Cc1cc(-c2cc3ccccc3o2)on1	none (no result: mcGAS inh)
COc1ccccc1N=c1oc2ccc3ccccc3c2cc1-c1nc2ccccc2[nH]1	none (no result: mcGAS inh)
CCN1CC(=Cc2cc(C)n(C3CC3)c2C)C(=O)C(=Cc2cc(C)n(C3CC3)c2C)C1	NPYLR7 agonist 48 (no result: mcGAS inh)
O=C(NCCc1ccccc1)N1CCn2cccc2C1c1ccc(F)c(F)c1 (configuration not stated)	none (no result: mcGAS inh)
O=C(NCCN1CCCCC1)c1cc2n(n1)CCN(Cc1cccc(C(F)(F)F)c1)C2=O	mcGAS inh 47
Cc1cccc(CN2CCN(c3ccc(Cl)cc3)C(=O)C2C)c1 (configuration not stated)	mcGAS inh 74
CCC(NC(=O)c1c(-c2ccccc2Cl)noc1C)C12CC3CC(CC(C3)C1)C2 (configuration not stated)	none
Cc1ccc(N2NC(=O)/C(=C/c3cccc(OC(=O)c4cccs4)c3)C2=O)cc1Cl	mcGAS inh 53
CCOC(=O)C1CCCN(C(=O)c2cnn(-c3ccccc3C)c2C)C1 (configuration not stated)	none
CCn1nnc2c(N3CCN(C=O)CC3)ncnc21	none (no result: mcGAS inh)
CC(=O)Nc1cccc(NC(=O)CSc2ncc(CO)n2CC(=O)NC(C)C)c1	none (no result: mcGAS inh)
Cc1cc(O)c(CN2CCN(CCO)CC2)c2c1C(=O)/C(=C/c1cccc(Br)c1)O2	none
C=CCN1C(=O)C(=Cc2ccncc2)SC1=S	none (no result: mcGAS inh)
CCCN(Cc1ccccc1OC)C(=O)c1cc(C)c(C)s1	none
Cc1cc(-n2c(C)cc(C(=O)COC(=O)c3sccc3C)c2C)no1	none (no result: mcGAS inh)
CCc1ccc(/C=C2\C(=O)NN(c3ccc(Cl)c(Cl)c3)C2=O)cc1	none
Cc1ccc(-c2nc(C=Nc3nccs3)c(O)o2)cc1	none (no result: mcGAS inh)
COc1cccc(NC(=O)CCC2CCN(C(=O)c3cc(-c4ccccc4)no3)CC2)c1	none
COC1=C(OC)C(=O)c2ccccc2C1=O	none
CC(C)N1CCc2c(sc(NC(=O)CN3C(=O)CCC3=O)c2-c2nc3ccccc3s2)C1	hcGAS inh 56, mcGAS inh 51
Nc1cccc(NC(=O)c2cccc(S(=O)(=O)Nc3cccc(N)c3)c2)c1	none
COc1cccc(C(=O)NC(C)C2c3cc(OC)c(OC)cc3CCN2Cc2cccc(C)c2)c1 (configuration not stated)	none
COc1ccc(C(=O)N2CCN(C(C(=O)Nc3cc(OC)cc(OC)c3)C3CCCC3)CC2)cc1 (configuration not stated)	none
COc1ccc(C(=O)N[C@@H]2CCCCC2NC(=O)C2CCCN(C(=O)CCc3ccccc3)C2)cc1 (some centres not stated)	mcGAS inh 79 (no result: NPYLR7 agonist)
CC(C)Cc1cc(CNC(=O)c2ccccc2C2CCNC2)no1 (configuration not stated)	none (no result: mcGAS inh)
COc1cccc(-c2cc(C(=O)N3CCN(C(=O)c4ccc(F)cc4)CC3)c(C)n2-c2ccccc2)c1	none
CC(C)=CCCC1=CC[C@H](C(=O)O)[C@H](C(=O)O)C1	none
CCc1cc(=O)[nH]c2n[nH]c(=S)n12	none (no result: mcGAS inh)
Nc1cc(-c2ccc(Cl)c(Cl)c2)nn1-c1ccc(C(=O)NCCC2=CCCCC2)cc1	none
O=C(NCCN1CCCC1)c1cc2n(n1)CCN(Cc1ccccc1C(F)(F)F)C2=O	none
NC(=O)N/N=c1\oc2ccccc2cc1-c1nc2ccccc2[nH]1	mcGAS inh 48
O=C(CCC1NC(=O)c2ccccc2NC1=O)Nc1nc2ccccc2[nH]1 (configuration not stated)	none (no result: mcGAS inh)
COc1ccccc1-c1cc(C(=O)NCCN2CCCCC2)nc2cc(-c3ccc(Cl)cc3)nn12	none
Cc1noc(-c2cccs2)c1C(=O)NCCOc1ccccc1	none
OC=c1ccc2cccc3nc(C(F)(F)F)nc1c23	NPYLR7 agonist 77 (no result: mcGAS inh)
COc1ccccc1C1C(N2CSCC2=O)C(=O)N1CCc1ccccc1 (configuration not stated)	none (no result: mcGAS inh)
O=C(c1c(F)cccc1F)N1CCOC(c2ccc(Cl)cc2)C1 (configuration not stated)	none
COc1ccc(/C=C2\Oc3c4c(cc(C)c3C2=O)OCN(C2CC2)C4)cc1OC	none
COC(=O)c1ccc(COC(CN2CCN(C(=O)Nc3cccc(F)c3)CC2)c2cccc(OC)c2)cc1 (configuration not stated)	none (no result: NPYLR7 agonist)
CCc1ncc(CN(C)Cn2ncn(C)c2=S)s1	none (no result: mcGAS inh)
N#Cc1c(N)oc(-c2ccccc2)c1-c1ccccc1	hcGAS inh 50
COc1ccc2c(c1OC)C(=O)OC2CC(=O)c1ccc([N+](=O)[O-])cc1 (configuration not stated)	mcGAS inh 58
COc1ccc(-c2n[nH]c(=S)n2N=Cc2c(C)nn(-c3ccccc3)c2C)cc1	none
C(/C=C/CC=Nc1ccccc1)=Nc1ccccc1	NPYLR7 agonist 66
Cc1cc(O)c(CN2CCN(CCO)CC2)c2c1C(=O)/C(=C/c1ccccc1)O2	none
O=c1c(-c2cc(O)c(O)c(O)c2)coc2cc(O)c(O)c(O)c12	hcGAS inh 70.7, mcGAS inh 82.2 (no result: NPYLR7 agonist)
CC(=O)c1c(C)[nH]c(C(=O)Nc2nc(C)cs2)c1C	none (no result: mcGAS inh)
CC(C)=CCc1c2c(c(O)c3c(=O)c(O)c(-c4ccccc4)oc13)C=CC(C)(C)O2	none
COCCn1c(=O)c2c(nc3n2CC(C)CN3c2ccc(OC)cc2)n(C)c1=O (configuration not stated)	none (no result: mcGAS inh)
O=C(O)C1(C(=O)O)CCC1.[NH2-].[NH2-].[Pt+2]	none
OC(c1ccccc1)=c1ccc2cccc3ncnc1c23	none (no result: mcGAS inh)
O=c1c(O)c(-c2cc(O)c(O)c(O)c2)oc2cc(O)cc(O)c12	hcGAS inh 71, mcGAS inh 82
COc1ccc2oc(C)c(C(=O)NC3(C(=O)O)CCCC3)c2c1	none (no result: NPYLR7 agonist, mcGAS inh)
CCC(C)n1cc(/C=C2/C(=O)NC(=O)N(c3ccc4c(c3)OCO4)C2=O)c2ccccc21 (configuration not stated)	NPYLR7 agonist 52 (no result: mcGAS inh)
O=C(CCl)Nc1ccc2c(c1)C(=O)c1ccccc1C2=O	mcGAS inh 57
C=CCN1C(=O)/C(=C\c2ccc(N(C)C)cc2)SC1=S	none
CC1Cc2cc(CNCC(=O)NCc3ccccc3F)ccc2O1 (configuration not stated)	none
